Test results published in PubChem BioAssay (Tox21).
Records with an inconclusive call do not appear. Entries that show only a call come without a potency. Calls of active or inactive are those of the source. Unless noted, calls follow the shape of the dose curve; as a rule, active = well fitted curve in the direction sought with a large enough effect in the repeat runs; inconclusive = weak or mixed curves; inactive = no such curve, though single readings can be large; an effect the other way counts as inactive or inconclusive.

test system: not listed separately; test: qHTS assay for identifying genotoxic compounds that show differential cytotoxicity against isogenic chicken DT40 cell lines with known DNA damage response pathways - Rad54/Ku70 mutant cell line (AID 743015); conditions: DT40 Rad54/Ku70 mutant viability, CellTiter-Glo, 40 h; series mostly up to 66.8 µM; also: nearly all actives have a fitted effect of over 60% in size; also: potency is read from the fitted curve at half-maximal effect

SMILES | Potency
CC(=O)/C(C)=C/C1C(C)=CCCC1(C)C (stereo not drawn) | inactive
N#Cc1c(F)cccc1F | inactive
CN(C)CCCOc1nn(Cc2ccccc2)c2ccccc12 | 11.4 µM (active)
COc1ccc(OC)c(OC)c1 | inactive
NC(N)=NN=C(/C=C/c1ccc([N+](=O)[O-])o1)/C=C/c1ccc([N+](=O)[O-])o1 | 1.88 µM (active)
Cl/C(=C\n1cncn1)c1ccc(Cl)cc1Cl | inactive
CN1CCC[C@@H]1c1cccnc1 | inactive
Cc1c(Cn2ccnc2)c2ccccc2n1CCC(=O)O | inactive
Cc1ccc(C(=O)C(C)CN2CCCCC2)cc1 (stereo not drawn) | 26.6 µM (active)
C=Cc1c(C)c2cc3[nH]c(cc4nc(cc5nc(cc1[nH]2)C(C)=C5CCC(=O)O)C(CCC(=O)O)=C4C)c(C)c3C=C | inactive
CCCCCCCCC(CO)CCCCCC (stereo not drawn) | inactive
CC(=O)CC(=O)c1ccccc1 | inactive

test system: not listed separately; test: qHTS assay to identify small molecule antagonists of the androgen receptor (AR) signaling pathway - cell viability counter screen (AID 743033; also: nearly all actives have a fitted effect of over 45% in size; also: potency is read from the fitted curve at half-maximal effect); conditions: AR-bla HEK293 viability, CellTiter-Glo luminescence, 16 h; series mostly up to 58.5 µM

SMILES | Potency
CCCCCCCCCCCCCCCC(=O)OC/C=C(C)/C=C/C=C(C)/C=C/C1=C(C)CCCC1(C)C | inactive
CC(C(=O)O)c1ccc(-c2ccccc2)c(F)c1 (stereo not drawn) | inactive
CC(O)C1CCCCC1 (stereo not drawn) | inactive
C=C(C)C(=O)OC(C)C | inactive
CCOC(=O)CC(C)C | inactive
COc1ccccc1OC(=O)Oc1ccccc1OC | inactive
O=C(O)COC(=O)Cc1ccccc1Nc1c(Cl)cccc1Cl | inactive
Cc1ncsc1CCO | inactive
CC1(C)[C@H]2CC[C@]1(C)[C@H](O)C2 | inactive
FC(F)(F)C(F)(F)C(F)(F)C(F)(F)C(F)(F)C(F)(F)CCI | inactive
Cc1ccc(C)o1 | inactive
CCCCCC/C=C/C=O | inactive
O=C(c1ccccc1)c1ccc2n1CCC2C(=O)O (stereo not drawn) | inactive
Nc1nc(N)c2nc(CNc3ccc(C(=O)N[C@@H](CCC(=O)O)C(=O)O)cc3)cnc2n1 | inactive
O=C(O)C(c1ccc(Cl)cc1)c1ccc(Cl)cc1 | inactive
NC(=S)N/N=C/c1cccnc1 | inactive
CC(C)CC=O | inactive

SMILES | Potency
CC(=O)SCc1ccco1 | inactive
CC(=O)OCCc1ccccc1 | inactive
COc1cc(C(C)(C)C)c(O)c(C(C)(C)C)c1 | inactive
CC(=O)O[C@H]1C[C@@H]2CC[C@@H]3[C@H](CC[C@@]4(C)[C@H]3C[C@H]([N+]3(C)CCCCC3)[C@@H]4OC(C)=O)[C@@]2(C)C[C@@H]1N1CCCCC1 | inactive
CC(=O)/C(C)=C/C1C(C)=CCCC1(C)C (stereo not drawn) | inactive
N#Cc1c(F)cccc1F | inactive
CN(C)CCCOc1nn(Cc2ccccc2)c2ccccc12 | inactive
COc1ccc(OC)c(OC)c1 | inactive
NC(N)=NN=C(/C=C/c1ccc([N+](=O)[O-])o1)/C=C/c1ccc([N+](=O)[O-])o1 | 9.52 µM (active)
Cl/C(=C\n1cncn1)c1ccc(Cl)cc1Cl | inactive
CN1CCC[C@@H]1c1cccnc1 | inactive
Cc1c(Cn2ccnc2)c2ccccc2n1CCC(=O)O | inactive
Cc1ccc(C(=O)C(C)CN2CCCCC2)cc1 (stereo not drawn) | inactive
C=Cc1c(C)c2cc3[nH]c(cc4nc(cc5nc(cc1[nH]2)C(C)=C5CCC(=O)O)C(CCC(=O)O)=C4C)c(C)c3C=C | inactive
CCCCCCCCC(CO)CCCCCC (stereo not drawn) | inactive
CC(=O)CC(=O)c1ccccc1 | inactive

biological target: Androgen receptor (Homo sapiens) (UniProt P10275); test: qHTS assay to identify small molecule antagonists of the androgen receptor (AR) signaling pathway (AID 743035; active = well fitted inhibition curve with a large enough effect in the signal ratio in the repeat runs, not every such curve was filed as active; the % refers to the signal ratio; also: potency is read from the fitted curve at half-maximal effect); conditions: HEK293 AR-UAS-bla, R1881-stimulated, beta-lactamase FRET, 16 h; series mostly up to 58.5 µM
Sequence (P10275 whole entry, looked up): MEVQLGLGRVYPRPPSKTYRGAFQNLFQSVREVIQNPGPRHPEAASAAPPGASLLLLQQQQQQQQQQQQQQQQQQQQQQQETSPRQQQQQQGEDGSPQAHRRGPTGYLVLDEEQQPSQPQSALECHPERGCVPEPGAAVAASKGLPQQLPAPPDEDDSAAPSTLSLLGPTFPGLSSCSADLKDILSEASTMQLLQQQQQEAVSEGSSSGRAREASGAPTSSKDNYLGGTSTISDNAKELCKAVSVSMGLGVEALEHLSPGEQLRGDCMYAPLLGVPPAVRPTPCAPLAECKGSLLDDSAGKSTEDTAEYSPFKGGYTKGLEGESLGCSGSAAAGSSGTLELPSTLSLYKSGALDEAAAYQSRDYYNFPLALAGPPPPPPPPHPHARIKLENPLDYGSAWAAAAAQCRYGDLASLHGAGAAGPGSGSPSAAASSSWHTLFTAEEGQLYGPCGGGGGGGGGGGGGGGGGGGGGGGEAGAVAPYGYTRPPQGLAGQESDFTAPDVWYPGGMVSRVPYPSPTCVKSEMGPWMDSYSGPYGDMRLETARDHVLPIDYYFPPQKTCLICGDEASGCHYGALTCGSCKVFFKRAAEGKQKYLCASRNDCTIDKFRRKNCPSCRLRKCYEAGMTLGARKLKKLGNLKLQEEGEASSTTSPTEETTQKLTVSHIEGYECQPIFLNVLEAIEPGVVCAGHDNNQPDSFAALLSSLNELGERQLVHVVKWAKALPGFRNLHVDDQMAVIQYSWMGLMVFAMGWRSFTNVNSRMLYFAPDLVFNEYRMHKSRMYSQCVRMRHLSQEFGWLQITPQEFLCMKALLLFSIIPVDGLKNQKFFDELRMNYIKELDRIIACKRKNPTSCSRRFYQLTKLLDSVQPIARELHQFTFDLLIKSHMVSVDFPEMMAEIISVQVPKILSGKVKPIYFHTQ
Outline: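 Steps: seed AR-UAS-bla GripTite HEK293 cells, incubate 4 h at 37C; pin in test compound, then add agonist R1881; incubate 16 h at 37C; add LiveBLAzer B/G FRET substrate, 2 h at room temperature; read fluorescence.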

SMILES | Potency
C=C(C)C(=O)OC(C)C | inactive
O=C(O)COC(=O)Cc1ccccc1Nc1c(Cl)cccc1Cl | inactive
CCCCCC/C=C/C=O | inactive
NC(=S)N/N=C/c1cccnc1 | inactive
CC(=O)SCc1ccco1 | inactive
NC(N)=NN=C(/C=C/c1ccc([N+](=O)[O-])o1)/C=C/c1ccc([N+](=O)[O-])o1 | 5.35 µM (active)

biological target: Androgen receptor (Homo sapiens) (UniProt P10275); test: qHTS assay to identify small molecule agonists of the androgen receptor (AR) signaling pathway (AID 743036; active = well fitted activation curve with a large enough effect in the signal ratio in the repeat runs, with a control signal flat, not every such curve was filed as active; the % refers to the signal ratio); conditions: HEK293 AR-UAS-bla GripTite, beta-lactamase FRET ratio, 16 h; series mostly up to 62.4 µM
Outline: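 Quantitative HTS of the Tox21 10K library in HEK293 cells bearing a stably integrated UAS-controlled beta-lactamase reporter. Compound exposure lasted 16 h at 37C. Reporter activity was detected by FRET substrate fluorescence after 2 h at room temperature.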

SMILES | outcome
C=C(C)C(=O)OC(C)C | inactive
COc1ccccc1OC(=O)Oc1ccccc1OC | inactive
O=C(O)COC(=O)Cc1ccccc1Nc1c(Cl)cccc1Cl | inactive
NC(=S)N/N=C/c1cccnc1 | inactive
CC(=O)SCc1ccco1 | inactive

biological target: Androgen receptor (Homo sapiens) (UniProt P10275); test: qHTS assay to identify small molecule agonists of the androgen receptor (AR) signaling pathway using the MDA cell line (AID 743040; also: nearly all actives have a fitted effect of over 20% in size); conditions: MDA-kb2 AR-luc cells, MMTV luciferase, 16 h; series mostly up to 70.3 µM
Outline: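 Agonist activity is measured as luciferase luminescence in human MDA-kb2 cells whose MMTV reporter responds to both AR and GR. Compounds in DMSO incubate 16 h at 37C, 0% CO2, and ONE-Glo is read after 30 min.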

SMILES | Potency
C=C(C)C(=O)OC(C)C | inactive
COc1ccccc1OC(=O)Oc1ccccc1OC | inactive
O=C(O)COC(=O)Cc1ccccc1Nc1c(Cl)cccc1Cl | inactive
NC(=S)N/N=C/c1cccnc1 | inactive
CC(=O)SCc1ccco1 | inactive
NC(N)=NN=C(/C=C/c1ccc([N+](=O)[O-])o1)/C=C/c1ccc([N+](=O)[O-])o1 | inactive

test system: not listed separately; test: qHTS assay to identify small molecule antagonists of the androgen receptor (AR) signaling pathway using the MDA cell line - cell viability counter screen (AID 743041; also: nearly all actives have a fitted effect of over 45% in size; also: potency is read from the fitted curve at half-maximal effect); conditions: MDA-kb2 viability, CellTiter-Fluor, 16 h, cells co-treated with R1881 androgen agonist; series mostly up to 70.3 µM
Outline: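 qHTS viability read-out; MDA-kb2 AR-luc; R1881-stimulated; 16 h exposure at 37C, 0% CO2; CellTiter-Fluor, 30 min; fluorescence intensity.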

SMILES | Potency
CC(C(=O)O)c1ccc(-c2ccccc2)c(F)c1 (stereo not drawn) | inactive
C=C(C)C(=O)OC(C)C | inactive
CCOC(=O)CC(C)C | inactive
COc1ccccc1OC(=O)Oc1ccccc1OC | inactive
Cc1ncsc1CCO | inactive
CC1(C)[C@H]2CC[C@]1(C)[C@H](O)C2 | inactive
FC(F)(F)C(F)(F)C(F)(F)C(F)(F)C(F)(F)C(F)(F)CCI | inactive
Cc1ccc(C)o1 | inactive
O=C(c1ccccc1)c1ccc2n1CCC2C(=O)O (stereo not drawn) | inactive
Nc1nc(N)c2nc(CNc3ccc(C(=O)N[C@@H](CCC(=O)O)C(=O)O)cc3)cnc2n1 | inactive
O=C(O)C(c1ccc(Cl)cc1)c1ccc(Cl)cc1 | inactive
CC(=O)SCc1ccco1 | inactive
CC(=O)OCCc1ccccc1 | inactive
COc1cc(C(C)(C)C)c(O)c(C(C)(C)C)c1 | inactive
CC(=O)O[C@H]1C[C@@H]2CC[C@@H]3[C@H](CC[C@@]4(C)[C@H]3C[C@H]([N+]3(C)CCCCC3)[C@@H]4OC(C)=O)[C@@]2(C)C[C@@H]1N1CCCCC1 | inactive
CC(=O)/C(C)=C/C1C(C)=CCCC1(C)C (stereo not drawn) | inactive
COc1ccc(OC)c(OC)c1 | inactive
NC(N)=NN=C(/C=C/c1ccc([N+](=O)[O-])o1)/C=C/c1ccc([N+](=O)[O-])o1 | 23.7 µM (active)
Cc1c(Cn2ccnc2)c2ccccc2n1CCC(=O)O | inactive
C=Cc1c(C)c2cc3[nH]c(cc4nc(cc5nc(cc1[nH]2)C(C)=C5CCC(=O)O)C(CCC(=O)O)=C4C)c(C)c3C=C | inactive
CC(=O)CC(=O)c1ccccc1 | inactive
